About 13,000 (27%) of roughly 48,000 compounds showed an effect of 50% or more. This is one part of the list.
Test system: Wolbachia pipientis
Test: Anti-Wolbachia Cell-Based Screen
Format: functional
Design: scale not given: in the data most compounds retested in dose-response had high values
Settings: 5 µM

Compared with `O=c1c2cnc(N3CCCCC3)nc2ccn1-c1ccccc1`, `CCn1ncnc1CN1CCOC(Cc2cccc3ccccc23)C1` (centres undefined) is lower in “Percent Effect” value: 8.71% for the first, -5.971% for the second.

Going from `COCCSCC(=O)NC1(c2cccc(Br)c2)CC1` to `CC(=O)N(C)CC(=O)NCC1(c2cccc(C)c2)CCCC1`, the “Percent Effect” value falls from -2.226% to -4.333%.

First: COc1ccc(CN2CC3(CCNCC3)CCC2=O)c(F)c1F
Second: CC(C)CN1CC2(CCN(C(=O)C(O)c3cccc(Cl)c3)CC2)CC1=O (centres undefined)
The “Percent Effect” value of the first is lower: -14.66% for the first, 4.909% for the second.

Compared with `Cc1nn(C)cc1-c1ccnc(N(C)Cc2ccc(F)cc2)n1`, `Cc1ccc(CN(C)c2nccc(-c3cn(C)nc3C)n2)o1` is lower in “Percent Effect” value: 21.27% for the first, -5.707% for the second.

Compared with `Cc1ncncc1-c1ccnc(N(C)C)n1`, `Cc1ncncc1-c1ccnc(N)n1` is higher in “Percent Effect” value: 99.71% for the first, 103.4% for the second.

Going from `Cc1ccc(-c2ccnc(NC(C)c3ncc[nH]3)n2)c(C)n1` (centres undefined) to `Cc1ccc(-c2ccnc(NC(C)c3n[nH]c(C)n3)n2)c(C)n1` (centres undefined), the “Percent Effect” value falls from 7.863% to -0.9271%.

Going from `Cc1ncncc1-c1ccnc(NC(C)C)n1` to `Nc1nccc(-c2c[nH]nc2C2CCCCC2)n1`, the “Percent Effect” value falls from 107.6% to -15.86%.

Compared with `Nc1nccc(-c2cccc3ccnn23)n1`, `Cc1ccc(CC(NC(=O)Cn2cnnn2)c2ccccn2)cc1` (centres undefined) is higher in “Percent Effect” value: -5.19% for the first, 13.96% for the second.

Compared with `O=C(CSc1ccccn1)N1C[C@H]2CC[C@@H]1CN(Cc1cscn1)C2`, `Cc1cnn(C2CN(CC(=O)NCc3ccccn3)C2)c1` is lower in “Percent Effect” value: 3.579% for the first, 0.4192% for the second.

Going from `CCN(CC)c1ncc(Cl)c(C(=O)NC2CCc3nccn3C2)n1` (centres undefined) to `CN(C)C(=O)COc1ccccc1CNC1CCc2ncnn2C1` (centres undefined), the “Percent Effect” value rises from -2.888% to -0.6489%.

Going from `Cc1ccccc1N1CCN(C(=O)c2cnn(C(C)C)c2)C(C)C1` (centres undefined) to `CN(CCCc1cnn(C)c1)C(=O)C1COc2ccccc2C1` (centres undefined), the “Percent Effect” value falls from 2.986% to -12.29%.

Compared with `COc1cccc2c1OCC(C(=O)N(Cc1ccncc1)CC(C)C)C2` (centres undefined), `COc1cccc2c1OCC(CNC(=O)CCn1cnnn1)C2` (centres undefined) is lower in “Percent Effect” value: -1.678% for the first, -3.423% for the second.

Going from `CC(C)N(CCO)C(=O)C1CCC(=O)N(CCc2ccc(Cl)cc2)C1` (centres undefined) to `Cc1nc(CN(C)C(=O)C2CCC(=O)N(CCN(C)C)C2)cs1` (centres undefined), the “Percent Effect” value rises from -6.406% to 7.495%.

Compared with `CCOC1COC2(CCN(Cc3cccnc3OC)CC2)C1.O=C(O)C(F)(F)F.O=C(O)C(F)(F)F` (centres undefined), `CNC(=O)COC1COC2(CCN(Cc3cccnc3OC)CC2)C1.O=C(O)C(F)(F)F` (centres undefined) is lower in “Percent Effect” value: 97.13% for the first, 91.78% for the second.

Compared with `COc1ncccc1CN1CCC2(CC1)CC(OCC1CC1)CO2.O=C(O)C(F)(F)F` (centres undefined), `COC1COC2(CCN(Cc3ccccc3Cl)CC2)C1.O=C(O)C(F)(F)F` (centres undefined) is lower in “Percent Effect” value: 103.5% for the first, -10.24% for the second.

Going from `CNC(=O)COC1COC2(CCN(c3ncccn3)CC2)C1.O=C(O)C(F)(F)F` (centres undefined) to `O=C(O)C(F)(F)F.O=C(O)C(F)(F)F.c1cnc(N2CC[C@@H](N3CCOCC3)[C@@H]2Cc2ccncc2)nc1`, the “Percent Effect” value falls from 21.38% to -7.245%.

Going from `COc1ncccc1CN1CCC2(CC1)CN(c1ccccn1)CCO2.O=C(O)C(F)(F)F.O=C(O)C(F)(F)F.O=C(O)C(F)(F)F` to `CCn1cc(C(=O)NCC2(C(N)=O)CCOCC2)c2ccccc21`, the “Percent Effect” value falls from 8.158% to -0.08495%.

Going from `Cc1cc(N2CCCC(OC(=O)CCc3cnn(C)c3)C2)nc(C)n1` (centres undefined) to `COc1cc(C)nc(N2CCN(C(=O)CCc3ccsc3)CC2)n1`, the “Percent Effect” value rises from 0.03167% to 17.96%.

First: COCCN1CCN(CC2(O)CCCCC2)CC1
Second: CN(C)c1cncc(C2CCN(CC3(O)CCCCC3)CC2)n1
The “Percent Effect” value of the first is lower: -7.115% for the first, 90.17% for the second.

Going from `COCCN1CCC(C)(c2cc(O)[nH]n2)CC1` to `COCCN1CCCC(C)(c2cc(O)[nH]n2)C1` (centres undefined), the “Percent Effect” value falls from 107.8% to 85%.

Compared with `COCCCC1(CO)CCCN(CCS(C)(=O)=O)C1` (centres undefined), `COCCCC1(CO)CCCN(CCOC)C1` (centres undefined) is higher in “Percent Effect” value: -5.665% for the first, 5.578% for the second.

First: COCCN1CCC2(CC1)CC(OCC1CC1)c1ccc(C)cc12 (centres undefined)
Second: COCCN1CCC(c2nc3ccccc3[nH]2)CC1
The “Percent Effect” value of the first is lower: -29.1% for the first, 5.31% for the second.

Going from `COc1cccc([C@@H]2CN(C3CSCCSC3)C[C@H]2C(=O)O)c1` to `COc1ccc(CN2C[C@@H]3CC[C@H](C2)N(Cc2snnc2C)C3)cc1`, the “Percent Effect” value rises from -1.681% to -1.178%.

Compared with `CC(C)NC(=O)NC(C)c1ccc(-c2ccncc2)cc1` (centres undefined), `Cc1ccccc1CN(Cc1ccccn1)C(=O)CN(C)C(C)C` is higher in “Percent Effect” value: -5.821% for the first, -1.429% for the second.

Compared with `CO[C@H]1CCN(S(=O)(=O)c2cn(C)cn2)[C@H]1Cc1ccncc1`, `CN([C@@H]1CCC[C@@H](n2ccnc2)[C@@H]1O)S(=O)(=O)c1cn(C)cn1` is higher in “Percent Effect” value: -4.113% for the first, 87.13% for the second.

Going from `Cc1nn(C)cc1S(=O)(=O)N(C)[C@@H]1CCC[C@@H](n2ccnc2)[C@@H]1O` to `CN(C)C(=O)c1cc(S(=O)(=O)N2CCCC2Cn2ccnc2)cn1C` (centres undefined), the “Percent Effect” value falls from 94.74% to 11.52%.

Compared with `CCN(CC)[C@@H]1CN(S(=O)(=O)c2cn(C)cn2)[C@@H]2CCCO[C@H]12`, `COCCN1CCC(c2cncc(N(C)C)n2)CC1` is higher in “Percent Effect” value: -3.081% for the first, 88.64% for the second.

Going from `CC(C)N(C)CC(=O)N1CCCC(n2ccnc2)C1` (centres undefined) to `CCc1nccn1C1CCCN(C(=O)c2ccnc(N(C)C)c2)C1` (centres undefined), the “Percent Effect” value rises from -10.62% to 1.194%.

First: CNC(=O)[C@@H](c1ccccc1F)N1CCC[C@H]1C(=O)NC1CCOCC1.Cl
Second: Cc1cccc(C(=O)Nc2ccc(OC3CCOCC3)c(C)c2)n1
The “Percent Effect” value of the first is lower: 3.155% for the first, 4.017% for the second.

First: CCCN1CCCn2nc(CNS(=O)(=O)c3cccc(C#N)c3)cc2C1
Second: Cc1c(CNCc2nn(-c3ccccc3)c3c2CCC3)cc(C#N)n1C
The “Percent Effect” value of the first is higher: 3.103% for the first, -12.67% for the second.

Going from `COc1ccc(CNC2CCc3ncnn3C2)cc1OCCCC#N` (centres undefined) to `COCCOc1ccc(CNC2CCc3ncnn3C2)cc1OC` (centres undefined), the “Percent Effect” value falls from 100.9% to 100.1999%.

Going from `COc1ccc(CNC2CCC(O)CC2)cc1OCCCC#N` (centres undefined) to `COc1ccc(CCC(=O)NC2CCC(O)CC2)cc1OC` (centres undefined), the “Percent Effect” value falls from 107.9% to -0.04658%.

First: COc1ccc(CNC2CCc3ncnn3C2)cc1OCC1CC1 (centres undefined)
Second: c1ccc(OC2CCCC2)c(CNC2CCc3ncnn3C2)c1 (centres undefined)
The “Percent Effect” value of the first is higher: 83.43% for the first, 12.7% for the second.

Compared with `COc1ccc(CNCC2CC2)cc1F`, `COc1ccc(CN2CCCC2)cc1Oc1ccc2c(c1)CC(CN)O2` (centres undefined) is lower in “Percent Effect” value: 0.5807% for the first, -16.95% for the second.

Going from `CNC(=O)COc1ccccc1CNC1CCc2ncnn2C1` (centres undefined) to `CN(CCc1ccccn1)C(=O)c1cn2c(n1)CNCC2`, the “Percent Effect” value rises from -1.235% to -0.4774%.

First: CCOc1ccc(N(CCC#N)C(=O)c2ccc(OC)nc2)cc1
Second: CN(C)c1ccc(C(=O)Nc2cnn(Cc3ccccn3)c2)cc1
The “Percent Effect” value of the first is higher: 22.48% for the first, -12.03% for the second.

Going from `CC(C)N(CC(N)=O)Cc1csc(COc2ccc(F)cc2)n1` to `CC(C)N(Cc1ccccn1)C(=O)CN(C)C(=O)c1cccs1`, the “Percent Effect” value rises from -2.254% to 109.7%.

Going from `CN(Cc1ccccc1NCc1ncc[nH]1)C(=O)c1cccs1` to `CN(Cc1ccccc1NCc1cscn1)C(=O)c1cccs1`, the “Percent Effect” value falls from 4.243% to -0.6624%.

First: CN(CCc1ccccn1)C(=O)c1cccs1.Cl
Second: CN(CC(=O)NCCc1ccccn1)C(=O)c1cccs1
The “Percent Effect” value of the first is higher: 100.7% for the first, 94.6% for the second.

Compared with `O=C(Cc1ccc2c(c1)CCCC2)NCCc1ccccn1`, `CN(CCc1ccccn1)C(=O)C1Cc2ccccc2CN1C` (centres undefined) is higher in “Percent Effect” value: 0.3571% for the first, 6.694% for the second.

Going from `Cc1cccnc1CC(C)N(C)C(=O)c1cccs1` (centres undefined) to `CCCN(CCc1ccccn1)C(=O)Cn1cc(C)cn1`, the “Percent Effect” value rises from -6.366% to 98.5%.

First: Cc1nnn2c1COCC(CNC(=O)c1ccc3[nH]ccc3c1)C2 (centres undefined)
Second: Cc1nccn1C1CCCN(C(=O)c2ccc3c(c2)NC(=O)CO3)C1 (centres undefined)
The “Percent Effect” value of the first is higher: 13.15% for the first, 3.537% for the second.

First: CCN(C)CC1CCN(C(=O)Nc2ccc(-c3csnn3)cc2)C1 (centres undefined)
Second: Cc1ccccc1C(=O)N1C[C@@H]2[C@@H](CN(C)CCc3ccccn3)[C@@H]2C1
The “Percent Effect” value of the first is lower: -9.21% for the first, -8.245% for the second.

First: Cc1nc(C)c(CN(C)C2CCN(C(=O)OC(C)(C)C)CC2)s1
Second: CN(C)c1cncc(C2CCN(CC(N)=O)CC2)n1
The “Percent Effect” value of the first is lower: -6.792% for the first, 103% for the second.

Going from `O=S(=O)(Nc1cn[nH]c1)c1ccc(F)c(Br)c1` to `CN(C)c1nc(NCc2ccccc2Cn2cccn2)ncc1F`, the “Percent Effect” value rises from -20.95% to 5.014%.

Compared with `OC1(CN2CCCC2)CCCN(Cc2ccc(F)cc2Cl)C1` (centres undefined), `OC1(CN2CCCC2)CCCN(Cc2c[nH]c(CC3CCCC3)n2)C1` (centres undefined) is lower in “Percent Effect” value: -5.76% for the first, -7.473% for the second.

Going from `CN(C)c1cncc(C2CCN(CCO)CC2)n1` to `CCn1cc(CN2CCCC(COc3ccc(F)cc3)C2)cn1` (centres undefined), the “Percent Effect” value rises from -9.091% to 31.54%.

First: CCCN(CCc1ccccn1)C(=O)CCc1cnn(C)c1
Second: CCCN(CCc1ccccn1)C(=O)Cn1cnnn1
The “Percent Effect” value of the first is lower: 95.46% for the first, 104.6% for the second.

Going from `N#CC1(NC(=O)COc2cc(Cl)cc(Cl)c2)CCOCC1` to `CCc1nccn1C1CCCN(C(=O)c2ccc3c(c2)OCCO3)C1` (centres undefined), the “Percent Effect” value rises from -7.839% to 89.9%.

Compared with `CC(C)OCCC(=O)Nc1ncn(CC(=O)N2CCCCCC2)n1`, `CC(C)c1nccn1C1CCCN(C(=O)c2ccc3c(c2)OCO3)C1` (centres undefined) is higher in “Percent Effect” value: -17.71% for the first, -3.611% for the second.

Going from `CCCS(=O)(=O)N1CCc2onc(CNc3ncccn3)c2C1` to `CCc1nccn1C1CCCN(C(=O)c2ccc3c(c2)OCO3)C1` (centres undefined), the “Percent Effect” value falls from 6.344% to 0.5679%.

Compared with `Cc1nccn1C1CCCN(C(=O)c2ccc3c(c2)OCCCO3)C1` (centres undefined), `O=C(c1ccc(SC(F)(F)F)cc1)N1CCOCC1c1ncon1` (centres undefined) is lower in “Percent Effect” value: 112.3% for the first, -6.89% for the second.
